An excerpt weighted towards active compounds, which were near 9.4% of everything screened.
SARS PLpro yeast = blocks SARS-CoV papain-like protease in a yeast assay; S. cerevisiae expressing SARS-CoV PLpro, growth rescue; Potency, µM (series often up to 32.9 µM), for inactives: top-dose activity, positive = growth rescue, most hits filed as activators; 0.19% of 330,000 active; calls by dose curve; further: 0% is about no effect; nearly all actives have a fitted effect of over 55% in size
Pf growth 48h = P. falciparum growth inhibition at 48 hours (one generation); P. falciparum luciferase growth in erythrocytes, 48 h; Potency, µM (doses to about 28.7 µM), for inactives: at the highest dose activity change, negative = inhibition, hits mostly inhibitors; AID 504832; 5.9% of 310,000 active; further: on the % scale 0 is the no-effect control and ±100 the full control effect
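Cell-based growth assay: transgenic P. falciparum expressing firefly luciferase, cultured in red cells within RPMI 1640 containing 0.5% w/v Albumax, 24 mM bicarbonate and gentamycin. A drop in luciferase activity indicates inhibition.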
AMA1-RON2 inh = inhibitors of Plasmodium falciparum AMA1-RON2 interaction; AlphaScreen AMA1-biotinylated RON2 peptide binding; Potency, µM (top dose mostly 58.2 µM), for inactives: at the highest dose activity change, negative = inhibition, usual class: inhibitors; 0.2% of 360,000 active; AID 720542;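 further: 0% = vehicle wells and -100% = peptide control; nearly all actives have a fitted effect of over 45% in size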
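AMA1 (3D7) with his tag at 25 nM final met compounds first, then biotinylated RON2 peptide at 25 nM; detection used donor plus acceptor beads, 10 µg/mL apiece, read by AlphaScreen after 30 min at room temperature.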
Pf growth 96h = P. falciparum growth inhibition at 96 hours. P. falciparum luciferase reporter growth, 96 h. Potency, µM (series often up to 28.7 µM), for inactives: at the top dose activity change, negative = inhibition, most hits filed as inhibitors. 6.9% of 320,000 active. AID 504834; further: on the % scale 0 is the no-effect control and ±100 the full control effect
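Readout is luminescence from an integrated firefly luciferase in P. falciparum. Red cells, 2% hematocrit and 0.05% parasitemia final, were cultured with compound through two parasite generations (96 hours) at 37 C, 5% CO2.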
Starred values were filed as active, the others as inactive; ? = inconclusive; . = no result shown; [ ] = another dose, or the depositor's remark. Unless noted, the call rests on the fitted dose curve; in most records, active means well fitted curve in the direction sought with a large enough effect; inconclusive means small, poorly fitted or top-dose-only effect, or another doubt; inactive means no such curve, though single readings can be large; an effect the other way counts as inactive or inconclusive. Potency means the concentration at half of the fitted maximal effect.

SMILES | SARS PLpro yeast | Pf growth 48h | AMA1-RON2 inh | Pf growth 96h
CCCCCCN1C2=NCCN2c2ccccc21 | 0% | 15µM* | -3% | .
O=C(Nc1cccnc1)c1cccc([N+](=O)[O-])c1 | -1% | -1% | -1% | 56%
NC(=O)c1ccccc1NC(=O)NC1CCCCC1 | 3% | -4% | 10% | 11%
Cn1nnnc1NN=Cc1ccccc1 | . | . | 0% | .
COc1ccc2c(C)cc(SCn3nnc4ccccc4c3=O)nc2c1 | -1% | 24% | -6% | 59%
CC(C)(C)c1ccc(CC(=O)N2CCC2(C)C(=O)NS(=O)(=O)c2ccc3c(c2)CCO3)cc1 (centres undefined) | . | . | 0% | .
CN1CCN(C(=O)/C=C/c2cn(-c3ccccc3)nc2-c2ccc3c(c2)OCCO3)CC1 | 0% | 12µM* | 2% | ?
NC(=O)c1cc(S(=O)(=O)N2CCN(c3cccc(Cl)c3)CC2)cs1 | -2% | -10% | 4% | 1.2µM*
Cn1c(=O)c2c(nc(CN3CCN(C(=O)c4ccco4)CC3)n2CCCc2ccccc2)n(C)c1=O | -3% | . | -6% | 7.4µM*
CCn1c(C)c(C)c2cc(C(=O)Nc3cccc(Cl)c3)ccc21 | -14% | ? | -12% | 15µM*
CCN(CC)CCNC(=O)CCn1nc(-c2ccc(Cl)cc2)ccc1=O | -3% | 2%[0.00184 µM] | 4% | 1%
COc1ccc(C(CC(=O)N2CCCCC2)c2c(OC)cc(OC)c3c(-c4ccccc4)cc(=O)oc23)cc1 (centres undefined) | 0% | 12µM* | -19% | 13µM*
COc1ccc(S(=O)(=O)N2CCCCC2)cc1NC(=O)CSc1ncnc2ccccc12 | 1% | 12µM* | -2% | 2.3µM*
Cc1ccc(C(NC(=O)N2CC(C)OC(C)C2)C(Cl)Cl)cc1F (centres undefined) | -11% | ? | -10% | -12%
CCC[N+]12CCC(CC1)C(=C(c1ccccc1)c1ccccc1)C2 | 0% | 1.3µM* | -7% | ?
Cn1cccc1CNCCc1ccccc1F | -9% | -5% | -23% | 2.6µM*
CCOC(=O)c1c(C)sc(Sc2ccc(Cl)cc2[N+](=O)[O-])c1OC | -24% | 3.7µM* | ? | .
O=C(NCc1ccc(Cl)cc1)C1CCN(S(=O)(=O)c2ccc(N3CCCC3=O)cc2)CC1 | ? | -18% | -8% | 13µM*
Brc1ccc(Oc2ccc(Br)cc2Br)c(Br)c1 | -7% | 22% | 36% | -9%
CC(C)(C)c1cc(C(=O)NNC(=O)Nc2ccccc2)n(Cc2ccccc2)n1 | 0% | 5.2µM* | 79% | 9.3µM*
COC(=O)c1sccc1NC(=O)Nc1ccccc1F | -10% | 60% | 13% | 9.3µM*
Cc1cccc(OCC(=O)NC(C)C(=O)N/N=C/c2c(OCc3ccccc3)ccc3ccccc23)c1 (centres undefined) | 11% | 6.6µM* | 23% | .
O=C(CN1C(=O)S/C(=C/c2ccncc2)C1=O)Nc1ccccc1 | 1% | -4% | 111% | ?
CN(C)S(=O)(=O)N1CCc2ccc(NC(=O)c3ccc(C(F)(F)F)cc3)cc2C1 | 0% | 27% | 0% | 13µM*
Cc1ccc(C(C(=O)NC2CCCCC2)N2CCOCC2)cc1 (centres undefined) | -1% | 16% | -9% | 10µM*
SMILES | SARS PLpro yeast | Pf growth 48h | AMA1-RON2 inh | Pf growth 96h
CCCCP(=O)(O)c1ccccc1 | 5% | 25% | 5% | ?
COc1ccc(N(CC(=O)NCCc2cccc(C)c2)S(=O)(=O)c2c(C)noc2C)cc1 | -3% | ? | -10% | 2.6µM*
O=C(CN1CCN(c2cccc(Cl)c2)CC1)Nc1ccc([N+](=O)[O-])cc1C(=O)Nc1ccccc1F | -1% | ? | 5% | 31%
COc1ccc(C(CC(=O)N2CCOCC2)c2c(OC)cc(OC)c3c(-c4ccccc4)cc(=O)oc23)cc1 (centres undefined) | 0% | 10µM* | 1% | ?
Cc1ccc(C(C)n2cc(C(=O)NCCN3CCN(C)CC3)nn2)cc1 (centres undefined) | -5% | -9% | 32% | ?
Cc1noc(C)c1S(=O)(=O)N(CC(=O)NCc1ccc(F)cc1)c1ccc(C(C)C)cc1 | -1% | ? | -4% | -4%
O=c1[nH]c(CO)nc2c1oc1ccccc12 | 2% | . | -19% | -10%
Cc1cc(N/N=C/c2ccc(O)cc2O)nc(-c2ccccc2O)n1 | 8% | 2.6µM* | 110% | ?
COc1ccc2[nH]cc(/C=N/NS(=O)(=O)c3ccc(C)cc3)c2c1 | 4% | 5% | -7% | 27%
Cc1ccc(C)c(COC(=O)c2cccc(S(=O)(=O)N3CCCC3)c2)c1 | 6% | ? | -5% | -17%
CCOc1ccc(/C=C2/Sc3ccc(C(=O)NCC4CCCO4)cc3N(C)C2=O)cc1OC (centres undefined) | ? | 8.3µM* | -17% | 13µM*
CCOC(=O)C1=C(CSc2nc3ccccc3s2)NC(=O)NC1c1cccc([N+](=O)[O-])c1 (centres undefined) | . | 5.9µM* | -1% | ?
Cc1nn(-c2ccccc2)c(C)c1/C=N\N1CCN(c2ccc(Cl)cc2)CC1 | 1% | 13µM* | -5% | ?
O=C(/C(=C\c1ccccc1)c1nc2ccccc2[nH]1)c1ccc(Cl)cc1 | -65% | ? | 59% | ?
CCN1CCN(c2c(C(=O)c3ccc(OC)cc3)cnc3ccccc23)CC1 | 3% | 15% | -8% | 35%
CCOc1ccc(N(C)S(=O)(=O)c2ccc(-c3ccc(=O)[nH]n3)s2)cc1 | 2% | -9% | 11% | 12µM*
COc1ccccc1N1CCN(C(=O)c2ccc3c(=O)n(Cc4ccc5c(c4)OCO5)c(=O)[nH]c3c2)CC1 | 11% | 1.5µM* | 7% | ?
Cc1ccc(OCC(=O)NCCO)c(Br)c1 | 3% | 128% | 13% | ?
N=c1n(CCN2CCCCC2)c2ccccc2n1CC(O)COc1ccccc1 (centres undefined) | 10% | ? | -2% | 50%
CCOC(=O)c1c(NC(=O)COC(=O)c2cc(OC)c(OC)cc2[N+](=O)[O-])sc(C)c1CC | -4% | -21% | -8% | -1%
COc1ccc(-c2cc(C(=O)N(C)Cc3cccc(OC)c3OC)c3ccccc3n2)cc1OC | -2% | 9.3µM* | -7% | ?
Cn1cccc1C(=O)NC(=O)CSc1cccc[n+]1[O-] | 2% | 31% | 11% | 3%[5.75 µM]
COc1ccc(-n2sc3ccc(F)cc3c2=O)cc1 | 0% | 4.1µM* | -5% | 144%
CC(C)[C@@H](COc1ccccc1)N1CCN(Cc2ccccc2)CCC1=O | 0% | ? | -9% | 6.6µM*
